# In the library only some 10% were active in any assay of this set; here they are far more common.
# CCT chaperon mod: cytosolic chaperonin activity modulation; purified chaperonin ATPase assay, HTRF ADP detection, 30 min; activity change, % (test concentration not listed), hits read low; 360,000 tested, 0.3% active; AID 651819; in the data active = activity change below about -30%
#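 First, chaperonin was dispensed at 40 nM or 20 nM final depending on batch activity. Next, compounds were pinned at 76 uM and ATP added at 10 uM. After 30 min at 37 °C, ADP detection reagents ran 30 min at ambient temperature.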
# VDR inhibitor: inhibitors of human vitamin D receptor; VDR-SRC2-3 peptide fluorescence polarization, 2 h; AID 504847; Potency, µM, inactives show max response, negative = inhibition, hits mostly inhibitors; 400,000 tested, 0.93% active; note: potency is the fitted concentration of half-maximal effect
# Target sequence (P11473 whole entry, looked up): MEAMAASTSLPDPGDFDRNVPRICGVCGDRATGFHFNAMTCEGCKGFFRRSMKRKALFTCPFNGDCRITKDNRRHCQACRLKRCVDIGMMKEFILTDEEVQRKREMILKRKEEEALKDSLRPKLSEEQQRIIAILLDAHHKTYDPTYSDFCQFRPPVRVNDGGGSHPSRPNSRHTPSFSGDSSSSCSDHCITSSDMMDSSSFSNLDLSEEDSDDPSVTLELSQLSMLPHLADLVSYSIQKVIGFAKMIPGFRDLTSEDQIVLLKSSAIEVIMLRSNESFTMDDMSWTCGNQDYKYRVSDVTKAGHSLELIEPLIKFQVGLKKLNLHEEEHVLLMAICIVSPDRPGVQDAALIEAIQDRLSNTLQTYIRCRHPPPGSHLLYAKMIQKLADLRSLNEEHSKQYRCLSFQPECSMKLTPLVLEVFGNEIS
#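 Inhibition of the VDR/SRC2-3 peptide interaction is quantified by fluorescence polarization. Compounds (23 nl, pintool) incubate with the reagents for 2 hours at ambient room temperature.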
# MmCpn inh: blocks the Methanococcus maripaludis chaperonin Mm-Cpn; purified Mm-Cpn ATPase, ADP Transcreener TR-FRET; Potency, µM (top dose mostly 76.9 µM), inactives show top-dose activity, negative = inhibition, actives largely listed as inhibitors; 330,000 tested, 0.031% active; note: potency is the fitted concentration of half-maximal effect; nearly all actives have a fitted effect of over 80% in size
#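 Purified archaeal Mm-CPN (25nM final) preincubated 10 min at 37degC with compound, then 10uM ATP for 30 min at 37degC; ADP measured by HTRF Transcreener TR-FRET; buffer 30 mM TRIS pH 7.4, 100mM KCl, 5mM MgCl2, 1mM DTT.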
# PLK1 PBD block: inhibitors of human PLK1 polo-box domain binding; Potency, µM, for the others: max response, negative = inhibition, hits mostly inhibitors; AID 720504; Plk1 PBD binding of FITC phosphopeptide, fluorescence polarization; 360,000 tested, 2.8% active; note: potency is the fitted concentration of half-maximal effect; series mostly up to about 57 µM; nearly all actives have a fitted effect of over 65% in size
# G9a inh: G9a (human) methyltransferase inhibition | Q96KQ7 | G9a H3K9 monomethylation, AlphaScreen, 2 h | Potency, µM (doses to about 102 µM), for inactives: at the top dose activity, negative = inhibition, usual class: inhibitors | 350,000 tested, 8.8% active | AID 504332; note: potency is the fitted concentration of half-maximal effect; nearly all actives have a fitted effect of over 75% in size
# Target sequence (Q96KQ7 913-1193 limits assumed): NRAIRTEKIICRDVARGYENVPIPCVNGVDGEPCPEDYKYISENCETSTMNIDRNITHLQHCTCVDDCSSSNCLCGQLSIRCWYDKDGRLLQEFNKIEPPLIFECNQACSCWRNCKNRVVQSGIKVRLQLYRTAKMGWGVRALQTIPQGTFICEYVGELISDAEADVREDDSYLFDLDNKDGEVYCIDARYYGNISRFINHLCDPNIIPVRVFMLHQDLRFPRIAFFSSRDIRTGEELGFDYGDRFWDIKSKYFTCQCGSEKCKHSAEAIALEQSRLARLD
#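 Chemiluminescent proximity detection of H3K9 monomethylation, read after 10 min bead incubation in the dark. Reaction: 20 nM G9a, 500 nM biotin-H3K9 peptide, 20 uM SAM cofactor, 2 h, room temperature, following 15 min enzyme-compound preincubation.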
# Sfp inh: blocks B. subtilis Sfp PPTase activity | Biochemical Sfp PPTase activity, qHTS | Potency, µM, for inactives: largest response in the series, negative = inhibition, usual class: inhibitors | AID 1490 | 310,000 tested, 3.5% active;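 note: the enzyme is Sfp with the accession as filed and its product quenches rhodamine fluorescence; potency is the fitted concentration of half-maximal effect; 0% = enzyme reaction without inhibitor and -100% = no enzyme wells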
#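 Compounds were incubated with enzyme (final 15 nM) for 15 min at room temperature before substrate addition started the reaction. Fluorescence at 525 nm excitation, 598 nm emission was recorded immediately and after 30 minutes.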
# * hit, by the source's call; ? = inconclusive; . = no result given; ! = not active in a repeat; [ ] = another dose, or the depositor's remark. Unless noted, calls come from the whole dose curve; as a rule, active = well fitted curve in the direction sought with a large enough effect; inconclusive = small, poorly fitted or top-dose-only effect, or another doubt; inactive = no such curve, though single readings can be large; an effect the other way counts as inactive or inconclusive. Unless noted, % is set by controls: 0 for no effect and ±100 for the full control effect.
SMILES,CCT chaperon mod,VDR inhibitor,MmCpn inh,PLK1 PBD block,G9a inh,Sfp inh
COc1ccc(C2C(C(=O)/C=C/c3ccco3)=C(O)C(=O)N2CCN2CCOCC2)cc1OC (stereo unspecified),-1,12%,0%,?,50µM*,?
COc1ccccc1NC(=O)C1=C(C)Nc2nc(SCc3ccccc3)nn2C1c1cccc(O)c1 (stereo unspecified),.,1%,.,.,-3%[59 µM],.
CCOC(=O)CSc1nc2ccccc2c(=O)n1-c1cccc(C)c1,.,15%,.,.,-1%[59 µM],.
C/C(=N\NC(=O)c1cccc(N/N=C(\C)c2ccncc2)c1)c1ccncc1,0,-20%,0%,27µM*,-41%,6%
CCOC(=O)c1cc2c(=O)n3ccccc3nc2n(C(C)C)c1=NC(=O)c1c(-c2ccccc2Cl)noc1C,2,-8%,2%,-7%,0%,10%
Cc1ccc(N=N/C(=C\O)C(=O)c2ccncc2)cc1,-4,-18%,1%,-8%,?,-4%
CCc1ccc2c(c1)c(=O)c(C(=O)c1ccc(C)cc1)cn2CC(=O)Nc1ccc2c(c1)OCCO2,.,-5%,.,.,8%[59 µM],.
O=[N+]([O-])c1cccc(CN2C(COCc3ccccc3)CCC=CS2(=O)=O)c1 (stereo unspecified),.,-13%,.,.,.,11%
Cc1ccc(C)c(N2CCN(C(=O)c3cn(CC(C)C)c(=O)c4c3c3ccccc3n4C)CC2)c1,.,0%,.,.,?,.
CCc1ccccc1NC(=O)C(=O)NCC(c1cccnc1)N1CCN(c2ccccc2F)CC1 (stereo unspecified),.,4%,.,.,1%[59 µM],.
O=C1N=C(N2CCN(c3ccccc3)CC2)S/C1=C/c1cccs1,0,0%,-5%,0%,-20%[59 µM],-3%
C/C(=N\Nc1ccccc1C)c1cccnc1,-1,?,-5%,-10%,1.4µM*,3%
Cc1ccnc(SCC(=O)c2cc3ccccc3o2)n1,-1,-3%,-1%,-18%,45µM*,-27%
Cc1oc(-c2ccc3c(c2)OCCO3)cc1C(=O)NC(Cc1ccccc1)C(=O)O (stereo unspecified),-1,?,1%,?,35µM*,22µM*
Cc1ccc2nc3c(nc2c1C)CCCC3,0,-2%,-2%,-8%,39%[0.501 µM],9%
C=CCN1C(c2ccccc2)=CS/C1=C(\C#N)c1nnc2n1CCCCC2,0,2%,2%,-17%,?,63µM*
COc1ccc(-c2c(C)c3ccc(O)c(CN4CCCCC4)c3oc2=O)cc1OC,.,4%,.,.,-16%[59 µM],.
COc1cc2c(cc1OC)C(c1ccccc1)N(C(=O)c1ccccc1)CC2 (stereo unspecified),-3,-8%,?,-11%,-18%,5%
Cc1ccccc1CNC(=O)CN1C(=O)CCCc2ccccc21,.,4%,.,.,4%[59 µM],.
COc1cccc([C@@H]2Oc3ccc(OC)cc3C(=O)[C@H]2OC(=O)NCCOc2ccccc2)c1,.,6%,.,.,.,5%
CCCSc1oc(-c2cccs2)nc1S(=O)(=O)c1ccc(Cl)cc1,.,6%,.,.,-4%[59 µM],.
O=C(CCCc1ccccc1)N1CCN(C2CCCCC2)CC1,-3,-6%,2%,-10%,-5%,8%
C/C(=N\NC(=O)c1cc(-c2ccncc2)nc2ccccc12)c1ccc(N2CCOCC2)cc1,-1,-16%,2%,30µM*,1%,5%
Cc1ccc(N2CCN(C(=O)CCc3c(C)nc4ncnn4c3C)CC2)c(C)c1,.,-9%,.,.,-16%[59 µM],.
COc1cc(NS(=O)(=O)c2ccc(N/C=C(\C#N)c3nc4ccccc4o3)cc2)nc(OC)n1,-1,-4%,1%,?,16%[2.33 µM],15%
SMILES,CCT chaperon mod,VDR inhibitor,MmCpn inh,PLK1 PBD block,G9a inh,Sfp inh
COc1cccc([C@@H]2Oc3ccc(OC)cc3/C(=N/OC[C@@H](C)[C@H](OCc3ccccc3)C(C)C)[C@@H]2O)c1,.,.,.,.,.,20%
COCCNC(=O)Cc1ccc(Br)cc1,-3,1%,1%,-4%,31%[12.7 µM],-4%
O=[N+]([O-])c1ccc(CN2CCN(c3ncccn3)CC2)cc1,-1,-11%,6%,-3%,32µM*,-25%
CCOC(=O)c1c(-c2cccc([N+](=O)[O-])c2)csc1NC(=O)C1CC1,-4,3%,-1%,-12%,-11%[2.33 µM],-6%
O=C(CC1SC2=NCCN2C1=O)Nc1ccc(Cl)cc1 (stereo unspecified),1,11%,0%,-5%,-2%[59 µM],15%
CCOc1ccc(-c2cc(C(=O)N/N=C(\C)c3cccnc3)c3ccccc3n2)cc1,1,13%,-3%,-4%,35µM*,-11%
COc1cc(Br)c(C2CC(=O)Nc3cc4c(cc32)OCCO4)cc1OC (stereo unspecified),.,-16%,.,.,?,.
CCOC(=O)c1ccc2c(c1)N(CC(=O)Nc1ccc(CC)cc1)C(=O)c1ccccc1S2,.,14%,.,.,6%[59 µM],.
COc1ccc(N2CCN(C(=O)Cn3cnc4nc5c(cc4c3=O)CCCC5)CC2)cc1,.,7%,.,.,-36%[59 µM],.
COc1ccc(C2=NO[C@@H]3C(=O)N(c4ccc(C)cc4C)C(=O)[C@H]23)cc1OC,0,-11%,1%,-9%,13µM*,?
COc1ccc(C(c2nnnn2Cc2cccs2)N2CCN(c3ccccc3F)CC2)cc1OC (stereo unspecified),0,-14%,-1%,-12%,40µM*,?
Cc1ccc2oc(Nc3nc(-c4ccccc4)cc(=O)[nH]3)nc2c1,-2,7%,-1%,-10%,79µM*,-16%
CC(C)CN(CC(C)C)S(=O)(=O)N1CCC(C(=O)NCc2cccnc2)CC1,0,-28%,1%,27µM*,-4%,14%
O=C(c1ccc2nc(-c3ccco3)c(-c3ccco3)nc2c1)N1CCN(c2ncccn2)CC1,-1,-7%,-1%,-13%,35µM*,14µM*
CCOC(=O)/C(=N/Nc1ccccc1)N1CCCc2ccccc21,-1,-17%,-1%,-8%,?,6%
O=C(O)C1Cc2ccccc2CN1S(=O)(=O)c1ccc2ccccc2c1 (stereo unspecified),-3,6%,2%,-23%,7.9µM*,?
CN1CCN(c2ccc(S(=O)(=O)N3CCCCC3)cc2NC(=O)/C=C/c2ccc(OC(F)F)cc2)CC1,-1,-26%,-4%,-3%,45µM*,.
Cc1cc(C)cc(N=c2c([N+](=O)[O-])nn(-c3ccc4c(c3)OCCO4)n2O)c1,-4,-6%,2%,-4%,10µM*,14%
CC(C)OCCCn1c(-c2ccc(Br)cc2)c[nH]c1=S,2,-9%,-4%,-21%,3.5µM*,?
O=C(CSc1nnc(-c2cccnc2)o1)Nc1cccc(Cl)c1,2,-2%,0%,?,45µM*,4%
O=C(CN1C(=O)/C(=C\c2cccc(Br)c2)Oc2ccccc21)NCCCN1CCOCC1,0,-24%,0%,27µM*,17%[59 µM],-24%
COc1cccc(CN(C(=O)c2ccc([N+](=O)[O-])cc2)C2CCS(=O)(=O)C2)c1 (stereo unspecified),1,?,0%,12µM*,.,5%
Nc1ccc(S(=O)(=O)Nc2nc3ccccc3o2)cc1,-1,4%,1%,?,.,50µM*

# Assay outcomes: PubChem BioAssay, National Center for Advancing Translational Sciences (NCATS)
